One assay has as its target T1, ETV3 (Homo sapiens, UniProt P41162-2 1-143).
T1 sequence: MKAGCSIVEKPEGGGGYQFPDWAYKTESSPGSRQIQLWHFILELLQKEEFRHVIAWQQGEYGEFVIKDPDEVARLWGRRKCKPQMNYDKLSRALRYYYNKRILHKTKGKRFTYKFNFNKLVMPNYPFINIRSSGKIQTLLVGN
In words: DAPPL (digital affinity profiling via proximity ligation, sequencing); 10 mM Tris-HCl pH 7.5, 50 mM NaCl, 1 mM DTT, 4% glycerol, room temperature, 30 min; GST-TFs on glutathione beads, 16-mer random dsDNA library, 0.1% formaldehyde crosslink after washing; high values mean tight binding. Particulars: protein: recombinant; tags: N-terminal GST; dsDNA, one strand shown. The essentials: (§1)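 Beads coated with glutathione captured GST-fused human transcription factors that had been expressed in yeast, and the factors were then given DNA barcodes and pooled with a tag-only sample. The pools were incubated with 200 nmole of a random double-stranded 16-mer DNA library in Tris/NaCl/DTT/glycerol buffer for 30 min at room temperature, washed, crosslinked with 0.1% formaldehyde and proximity-ligated with BsaI/T4 ligase at 37 °C for 1 h. PCR amplification and Illumina NextSeq500 sequencing came last. Binding signal is each hexamer's read frequency for a factor divided by its frequency for the tag-only sample.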
Sequence of ETV6 (P41212 whole entry): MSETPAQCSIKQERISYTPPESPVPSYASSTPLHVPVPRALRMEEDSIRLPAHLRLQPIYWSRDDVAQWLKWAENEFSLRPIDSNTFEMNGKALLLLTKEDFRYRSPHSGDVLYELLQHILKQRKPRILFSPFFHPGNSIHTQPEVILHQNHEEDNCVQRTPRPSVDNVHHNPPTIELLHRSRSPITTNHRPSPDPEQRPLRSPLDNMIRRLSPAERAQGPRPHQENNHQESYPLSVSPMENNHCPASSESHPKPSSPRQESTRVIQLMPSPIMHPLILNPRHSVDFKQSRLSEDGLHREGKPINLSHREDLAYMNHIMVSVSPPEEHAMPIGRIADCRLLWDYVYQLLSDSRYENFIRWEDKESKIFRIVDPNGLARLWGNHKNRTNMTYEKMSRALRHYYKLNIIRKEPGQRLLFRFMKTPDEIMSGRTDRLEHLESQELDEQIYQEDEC
For ACAATG, the binding signal is 1.11 fold enrichment (6-mer frequency, TF over GST control).
In the case of AATAAC, the binding signal is 1.23 fold enrichment (6-mer frequency, TF over GST control).
The same measure, in the same setting: to GCGTCC belongs 1.24 fold enrichment (6-mer frequency, TF over GST control); to ATTATC, 1.37 fold enrichment (6-mer frequency, TF over GST control); to CGCCTC, 1.37 fold enrichment (6-mer frequency, TF over GST control).
Same read-out and setting: to TCTCAA belongs 1.3 fold enrichment (6-mer frequency, TF over GST control); to GATATG, 1.12 fold enrichment (6-mer frequency, TF over GST control); to CGTCAC, 1.11 fold enrichment (6-mer frequency, TF over GST control).
Same read-out and setting: to TGTTAC belongs 1.44 fold enrichment (6-mer frequency, TF over GST control); to CCCGGA, 3.23 fold enrichment (6-mer frequency, TF over GST control).
Regarding AAGGTA, the binding signal is 1.09 fold enrichment (6-mer frequency, TF over GST control).
Still for that read-out and setting: to CATGAT belongs 1.09 fold enrichment (6-mer frequency, TF over GST control); to GTAATC, 1.1 fold enrichment (6-mer frequency, TF over GST control).
Take TTTAAT: the binding signal is 1.21 fold enrichment (6-mer frequency, TF over GST control).
The same measure, in the same setting: for CTCTCC the value was 1.45 fold enrichment (6-mer frequency, TF over GST control); for AAGAAT, 1.14 fold enrichment (6-mer frequency, TF over GST control).
Still for that read-out and setting: for GTTTCA the value was 1.3 fold enrichment (6-mer frequency, TF over GST control).
Same read-out and setting: for CACTTC the value was 3.65 fold enrichment (6-mer frequency, TF over GST control).
In the case of CTCAAA, the binding signal was 1.2 fold enrichment (6-mer frequency, TF over GST control).
CCCGGC: the binding signal is 1.27 fold enrichment (6-mer frequency, TF over GST control).
The same measure, in the same setting: to CCGCAA belongs 1.3 fold enrichment (6-mer frequency, TF over GST control); to AAGTTG, 1.07 fold enrichment (6-mer frequency, TF over GST control); to GTCCCG, 1.32 fold enrichment (6-mer frequency, TF over GST control).
On the same count and under the same terms, for TATCTG the value was 1.21 fold enrichment (6-mer frequency, TF over GST control).
With TTCCCT, the binding signal is 1.75 fold enrichment (6-mer frequency, TF over GST control).
Same read-out and setting: for TATGCA the value was 1.33 fold enrichment (6-mer frequency, TF over GST control); for AAAGGG, 1.18 fold enrichment (6-mer frequency, TF over GST control).
Still for that read-out and setting: to TAGCAT belongs 1.16 fold enrichment (6-mer frequency, TF over GST control).
Turning to TGCACT, the binding signal is 1.35 fold enrichment (6-mer frequency, TF over GST control).
Same read-out and setting: to CCGACA belongs 1.24 fold enrichment (6-mer frequency, TF over GST control); to CTTACA, 1.29 fold enrichment (6-mer frequency, TF over GST control).
Still for that read-out and setting: for GCTCAT the value was 1.15 fold enrichment (6-mer frequency, TF over GST control); for TGCTAC, 1.23 fold enrichment (6-mer frequency, TF over GST control); for CCGGCC, 1.24 fold enrichment (6-mer frequency, TF over GST control).
Turning to GAAGCT, the binding signal is 1.75 fold enrichment (6-mer frequency, TF over GST control).
The same measure, in the same setting: for GCGACC the value was 1.1 fold enrichment (6-mer frequency, TF over GST control); for ATGGCT, 1.33 fold enrichment (6-mer frequency, TF over GST control).
Still for that read-out and setting: for CATCAC the value was 1.13 fold enrichment (6-mer frequency, TF over GST control); for CGTTCA, 1.12 fold enrichment (6-mer frequency, TF over GST control).
Take ATATTC: the binding signal is 1.19 fold enrichment (6-mer frequency, TF over GST control).

In another assay the target is ETV6 (Homo sapiens, UniProt P41212 1-452). The description is as above. Particulars: protein: recombinant; tags: N-terminal GST; dsDNA, one strand shown. The essentials:
as §1
In the case of ACAATG, the binding signal is 1.06 fold enrichment (6-mer frequency, TF over GST control).
On the same count and under the same terms, to AATAAC belongs 1.36 fold enrichment (6-mer frequency, TF over GST control).
The same measure, in the same setting: for GCGTCC the value was 1.19 fold enrichment (6-mer frequency, TF over GST control); for ATTATC, 1.29 fold enrichment (6-mer frequency, TF over GST control).
For CGCCTC, the binding signal is 1.42 fold enrichment (6-mer frequency, TF over GST control).
In the case of TCTCAA, the binding signal was 1.27 fold enrichment (6-mer frequency, TF over GST control).
The same measure, in the same setting: to GATATG belongs 1.04 fold enrichment (6-mer frequency, TF over GST control); to CGTCAC, 1.24 fold enrichment (6-mer frequency, TF over GST control).
Same read-out and setting: to TGTTAC belongs 1.31 fold enrichment (6-mer frequency, TF over GST control); to CCCGGA, 2.89 fold enrichment (6-mer frequency, TF over GST control); to AAGGTA, 1.19 fold enrichment (6-mer frequency, TF over GST control).
On to CATGAT, for which the binding signal was 1.09 fold enrichment (6-mer frequency, TF over GST control).
Same read-out and setting: to GTAATC belongs 1.2 fold enrichment (6-mer frequency, TF over GST control).
Same read-out and setting: for TTTAAT the value was 1.28 fold enrichment (6-mer frequency, TF over GST control); for CTCTCC, 1.37 fold enrichment (6-mer frequency, TF over GST control); for AAGAAT, 1.08 fold enrichment (6-mer frequency, TF over GST control).
On to GTTTCA, for which the binding signal is 1.21 fold enrichment (6-mer frequency, TF over GST control).
Same read-out and setting: to CACTTC belongs 4.24 fold enrichment (6-mer frequency, TF over GST control); to CTCAAA, 1.21 fold enrichment (6-mer frequency, TF over GST control).
Consider CCCGGC, for which the binding signal was 1.22 fold enrichment (6-mer frequency, TF over GST control).
The same measure, in the same setting: for CCGCAA the value was 1.33 fold enrichment (6-mer frequency, TF over GST control); for AAGTTG, 1.17 fold enrichment (6-mer frequency, TF over GST control).
The same measure, in the same setting: to GTCCCG belongs 1.13 fold enrichment (6-mer frequency, TF over GST control); to TATCTG, 1.17 fold enrichment (6-mer frequency, TF over GST control); to TTCCCT, 1.66 fold enrichment (6-mer frequency, TF over GST control).
On the same count and under the same terms, for TATGCA the value was 1.15 fold enrichment (6-mer frequency, TF over GST control); for AAAGGG, 1.1 fold enrichment (6-mer frequency, TF over GST control).
For TAGCAT, the binding signal was 1.15 fold enrichment (6-mer frequency, TF over GST control).
Still for that read-out and setting: for TGCACT the value was 1.41 fold enrichment (6-mer frequency, TF over GST control).
CCGACA: the binding signal is 1.23 fold enrichment (6-mer frequency, TF over GST control).
The same measure, in the same setting: to CTTACA belongs 1.24 fold enrichment (6-mer frequency, TF over GST control); to GCTCAT, 1.21 fold enrichment (6-mer frequency, TF over GST control).
Turning to TGCTAC, the binding signal was 1.16 fold enrichment (6-mer frequency, TF over GST control).
In the case of CCGGCC, the binding signal is 1.11 fold enrichment (6-mer frequency, TF over GST control).
Same read-out and setting: for GAAGCT the value was 1.59 fold enrichment (6-mer frequency, TF over GST control).
The same measure, in the same setting: for GCGACC the value was 1.08 fold enrichment (6-mer frequency, TF over GST control); for ATGGCT, 1.38 fold enrichment (6-mer frequency, TF over GST control); for CATCAC, 1.13 fold enrichment (6-mer frequency, TF over GST control).
The same measure, in the same setting: to CGTTCA belongs 1.19 fold enrichment (6-mer frequency, TF over GST control); to ATATTC, 1.32 fold enrichment (6-mer frequency, TF over GST control).

For the origin of these results see publication PMC7862700, “An all-to-all approach to the identification of sequence-specific readers for epigenetic DNA modifications on cytosine”.
